According to PubChem BioAssay:
Several values for one entry are separate records, joined by “and”; a condition that tells them apart may be missing. Equal entries are not always repeated. Activity calls are given as the source filed them. Unless noted, no rule for the calls is given here.

Key:
[1] = system: Wnt5a (protein binding on small-molecule microarray); test: Wnt5a binders on small-molecule microarray, primary screen, biophysical, 635/667 nm fluorescence (AID 1142); settings: 635 nm fluorescence, higher = more signal;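 also: fluorescence read at 667 nm with signal to noise per printed feature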
[2] = cell viability in Huh7 cells, primary screen, cytotoxicity control for HCV replication inhibitor project, CellTiter-Glo luminescence, basal, 48 h (AID 1143); settings: Huh7 HCV replicon, higher = more signal, called active from +8 up or from −8 down;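 also: Huh7 hepatoma cells carrying a hepatitis C replication reporter with no stimulus; test concentration not given here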
[3] = P. aeruginosa biofilm formation inhibitors, primary screen, PAO1 strain, BacTiter-Glo luminescence, LB-PBS (AID 1144); settings: 12 h, higher = more signal
[4] = CREB reporter modulators without forskolin, primary screen, cell-based, PC12, CRE-LacZ reporter, unstimulated (AID 1145); settings: no forskolin, luminescence, 4.5 h, higher = more signal, called active from +8 up or from −8 down
[5] = CREB reporter modulators under forskolin, primary screen, cell-based, PC12, CRE-LacZ reporter, forskolin-stimulated (AID 1146); settings: luminescence, 4.5 h, higher = more signal, called active from +8 up or from −8 down;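 also: PC12 cells with 6xCRE LacZ reporter stimulated by forskolin 10 µM; beta-galactosidase reporter signal reflecting CREB driven transcription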
[6] = molecular target: Streptavidin (Streptomyces avidinii) (UniProt P22629); test: streptavidin binders on small-molecule microarray, primary screen, artefact control for SMM compound annotation, biophysical, 635/667 nm fluorescence (AID 1147); settings: streptavidin binding, higher = more signal;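 also: signal reflects streptavidin binding to arrayed compounds as a control protein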
[7] = small-molecule binders of probe aInhba, primary screen, biochemical, small-molecule microarray, 635/667 nm fluorescence (AID 1148); settings: higher = more signal;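 also: score merges 667nm spot fluorescence with signal-to-noise for antibody binding to printed compounds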
Torsin-1A (Homo sapiens) [8] = molecular target: Torsin-1A (Homo sapiens) (UniProt O14656); test: torsin A binders from cell lysate, primary screen, small-molecule microarray, wild-type, 635/667 nm (AID 1149); settings: COS7 hTOR1A-WT lysate, 635 nm fluorescence, higher = more signal
Torsin-1A (Homo sapiens) [9] = molecular target: Torsin-1A (Homo sapiens) (UniProt O14656); test: small-molecule binders of mutant TOR1A in lysate, primary screen, cell lysate, small-molecule microarray, COS7 lysate, 635/667 nm fluorescence (AID 1150); settings: COS7 hTOR1A mutant lysate, 635 nm fluorescence, higher = more signal;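 also: score pools 667 nm emission and signal to noise measuring lysate protein binding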
[10] = system: Sonic hedgehog protein (Shh); test: small-molecule binders of Shh protein, primary screen, biochemical, small-molecule microarray, 635/667 nm fluorescence (AID 1151); settings: small-molecule microarray binding, 635 nm fluorescence; higher = more signal;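 also: Shh protein binding to compounds spotted on small-molecule microarray slides; score combines spot fluorescence intensity with signal-to-noise across triplicate slides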
[11] = E. coli DRC41 culture turbidity changes, primary screen, E. coli filamentation inducer project, strain DRC41, OD650, 48 h (AID 1152);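 also: E. coli MC1000 strain DRC41 lacking acrAB efflux pump and sulA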; settings: E. coli DRC41 (acrAB sulA), higher = more signal, called active from +8 up or from −8 down
[12] = small-molecule binders of probe aLefty1, primary screen, biochemical, small-molecule microarray, 635/667 nm fluorescence (AID 1153); settings: higher = more signal;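 also: score merges spot fluorescence with signal-to-noise ratio from the scanned slide images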
[13] = PSAC antagonists in infected red cells, primary screen, cell-based, P. falciparum Indochina, OD700, 1 h (AID 1154); settings: P. falciparum Indochina infected RBC osmotic lysis, higher = more signal, called active from +8 up or from −8 down
[14] = PSAC antagonists in infected red cells, primary screen, cell-based, P. falciparum Indochina, OD700, 2 h (AID 1155);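 also: lysis reports solute entry through the parasite surface anion channel PSAC; channel blockers reduce lysis of infected cells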; settings: P. falciparum Indochina infected erythrocytes, osmotic lysis OD700; higher = more signal, called active from +8 up or from −8 down
[15] = osmotic lysis modulators in infected erythrocytes, primary screen, PSAC antagonist project, cell-based, P. falciparum Indochina, OD700, 3 h (AID 1156); settings: higher = more signal, called active from +8 up or from −8 down
[16] = PSAC antagonists in infected red cells, primary screen, cell-based, P. falciparum Indochina, OD700, 18 h (AID 1157); settings: P. falciparum Indochina infected erythrocytes, osmotic lysis OD700, 18 h; higher = more signal, called active from +8 up or from −8 down
[17] = modulators of S6 phosphorylation in cells, primary screen, cell-based, A549, cytoblot, luminescence, serum-stimulated (AID 1158); settings: A549 phospho-S6 cytoblot, 5 h, higher = more signal;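 also: serum-stimulated A549 lung adenocarcinoma cells; signal is phosphorylated S6 detected by cytoblot immunostaining with HRP secondary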
[18] = molecular target: NADPH oxidase 2 (Homo sapiens) (UniProt P04839); test: NOX2-dependent H2O2 signal modulators, primary screen, NOX inhibitor project, cell-based, HEK293-NOX2, PMA-stimulated, Amplex Red fluorescence (AID 1159); settings: 45 min, higher = more signal, called active from +8 up or from −8 down; also: test concentration not given here
[19] = molecular target: NADPH oxidase 4 (Homo sapiens) (UniProt Q9NPH5); test: NOX4-dependent H2O2 signal modulators, primary screen, NOX inhibitor project, cell-based, HEK293-NOX4, tetracycline-induced, Amplex Red fluorescence (AID 1160); settings: 45 min, higher = more signal, called active from +8 up or from −8 down
[20] = molecular target: NADPH oxidase 5 (Homo sapiens) (UniProt Q96PH1); test: NOX5-dependent H2O2 signal modulators, primary screen, NOX inhibitor project, cell-based, HEK293-NOX5, Amplex Red fluorescence (AID 1161); settings: HEK293-NOX5, ionomycin, 45 min, higher = more signal
Chain of NADPH oxidase 5 (Homo sapiens) (Q96PH1 whole entry, looked up): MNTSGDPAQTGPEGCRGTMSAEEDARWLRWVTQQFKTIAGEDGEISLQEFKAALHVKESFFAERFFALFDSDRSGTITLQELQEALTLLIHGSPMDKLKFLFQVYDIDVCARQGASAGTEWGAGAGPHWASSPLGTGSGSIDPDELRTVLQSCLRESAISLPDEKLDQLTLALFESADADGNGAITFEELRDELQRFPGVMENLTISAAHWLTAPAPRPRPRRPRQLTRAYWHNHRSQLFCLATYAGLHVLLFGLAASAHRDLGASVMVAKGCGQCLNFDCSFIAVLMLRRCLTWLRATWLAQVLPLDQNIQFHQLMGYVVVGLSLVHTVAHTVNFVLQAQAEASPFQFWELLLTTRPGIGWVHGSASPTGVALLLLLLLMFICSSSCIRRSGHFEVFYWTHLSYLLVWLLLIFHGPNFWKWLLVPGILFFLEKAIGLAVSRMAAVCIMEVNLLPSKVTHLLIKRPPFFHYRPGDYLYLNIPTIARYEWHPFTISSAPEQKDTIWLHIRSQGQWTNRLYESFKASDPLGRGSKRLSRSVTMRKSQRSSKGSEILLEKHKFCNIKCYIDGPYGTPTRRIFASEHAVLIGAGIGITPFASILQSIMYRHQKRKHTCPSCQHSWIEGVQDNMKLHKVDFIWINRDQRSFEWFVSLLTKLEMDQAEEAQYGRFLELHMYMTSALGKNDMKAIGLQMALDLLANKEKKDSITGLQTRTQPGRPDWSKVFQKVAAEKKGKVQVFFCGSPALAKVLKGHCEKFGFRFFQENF

Chain of NADPH oxidase 4 (Homo sapiens) (Q9NPH5 whole entry, looked up): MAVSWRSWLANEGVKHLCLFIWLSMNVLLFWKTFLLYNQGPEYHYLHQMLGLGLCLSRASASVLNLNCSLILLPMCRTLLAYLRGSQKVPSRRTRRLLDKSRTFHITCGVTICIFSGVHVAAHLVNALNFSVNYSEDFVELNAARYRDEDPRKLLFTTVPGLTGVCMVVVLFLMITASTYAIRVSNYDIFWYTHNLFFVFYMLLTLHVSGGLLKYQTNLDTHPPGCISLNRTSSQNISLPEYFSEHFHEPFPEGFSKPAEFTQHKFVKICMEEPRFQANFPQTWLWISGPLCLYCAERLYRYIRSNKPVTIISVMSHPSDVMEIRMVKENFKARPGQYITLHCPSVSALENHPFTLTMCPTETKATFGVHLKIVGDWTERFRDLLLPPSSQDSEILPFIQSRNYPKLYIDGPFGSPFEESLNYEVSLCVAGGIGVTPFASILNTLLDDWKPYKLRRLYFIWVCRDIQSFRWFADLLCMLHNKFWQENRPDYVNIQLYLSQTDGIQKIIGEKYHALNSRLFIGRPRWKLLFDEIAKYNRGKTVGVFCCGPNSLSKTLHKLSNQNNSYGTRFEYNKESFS
Chain of Streptavidin (Streptomyces avidinii) (P22629 whole entry, looked up): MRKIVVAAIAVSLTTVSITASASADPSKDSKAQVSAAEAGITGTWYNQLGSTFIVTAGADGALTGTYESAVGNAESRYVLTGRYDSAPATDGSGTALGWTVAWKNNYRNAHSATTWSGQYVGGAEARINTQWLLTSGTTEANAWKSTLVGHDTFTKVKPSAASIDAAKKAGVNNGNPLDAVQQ
Chain of Torsin-1A (Homo sapiens) (O14656 whole entry, looked up): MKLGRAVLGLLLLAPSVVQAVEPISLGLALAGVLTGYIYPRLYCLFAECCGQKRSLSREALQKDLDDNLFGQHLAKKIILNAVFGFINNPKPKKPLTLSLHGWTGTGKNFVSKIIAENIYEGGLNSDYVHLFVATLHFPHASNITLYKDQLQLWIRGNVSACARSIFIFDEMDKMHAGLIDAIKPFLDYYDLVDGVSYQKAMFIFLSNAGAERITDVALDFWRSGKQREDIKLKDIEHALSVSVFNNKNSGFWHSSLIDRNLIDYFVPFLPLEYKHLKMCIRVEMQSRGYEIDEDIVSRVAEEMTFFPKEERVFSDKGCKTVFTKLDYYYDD
Chain of NADPH oxidase 2 (Homo sapiens) (P04839 whole entry, looked up): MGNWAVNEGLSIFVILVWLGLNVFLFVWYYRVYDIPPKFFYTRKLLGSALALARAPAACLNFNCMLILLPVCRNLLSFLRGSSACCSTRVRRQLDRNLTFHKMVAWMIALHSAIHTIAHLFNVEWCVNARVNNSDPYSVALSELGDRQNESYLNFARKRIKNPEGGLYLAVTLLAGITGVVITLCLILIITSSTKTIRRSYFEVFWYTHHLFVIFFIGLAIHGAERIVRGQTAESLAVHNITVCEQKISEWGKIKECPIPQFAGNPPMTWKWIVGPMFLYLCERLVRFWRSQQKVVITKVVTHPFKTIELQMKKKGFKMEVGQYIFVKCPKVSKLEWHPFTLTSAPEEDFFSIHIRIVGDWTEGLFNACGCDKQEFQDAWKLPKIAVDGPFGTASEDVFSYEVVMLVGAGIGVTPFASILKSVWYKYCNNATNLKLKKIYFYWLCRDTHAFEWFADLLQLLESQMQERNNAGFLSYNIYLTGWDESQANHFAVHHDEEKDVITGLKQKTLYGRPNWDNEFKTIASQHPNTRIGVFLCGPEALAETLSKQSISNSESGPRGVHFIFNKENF

Compound | composite z-score [1] | z-score [2] | z-score [3] | z-score [4] | z-score [5] | composite z-score [6] | composite z-score [7] | composite z-score (Torsin-1A (Homo sapiens) [8]) | composite z-score (Torsin-1A (Homo sapiens) [9]) | composite z-score [10] | z-score [11] | composite z-score [12] | z-score [13] | z-score [14] | z-score [15] | z-score [16] | z-score [17] | z-score [18] | z-score [19] | z-score [20]
CC(C)C(=O)N[C@@H]1CCCN1C(=O)C=Cc1ccccc1 | -0.0494 | 0.135 (inactive) | 1.06 (inactive) | 0.56 (inactive) | 0.685 (inactive) | 0.504 | -0.0216 | 0.841 | 0.448 | 0.605 | 0.214 (inactive) | -0.101 | -0.272 (inactive) | 0.274 (inactive) | -0.77 (inactive) | -0.241 (inactive) | -0.685 | -0.457 (inactive) | 0.53 (inactive) | 0.434
C=C[C@@H](OC)[C@H](O)c1ccc(OC)c(O)c1 | 0.192 and -0.0615 | -0.825 (inactive) and 1.07 (inactive) | 0.729 (inactive) | 0.441 (inactive) and -0.142 (inactive) | 0.0793 (inactive) and -1.37 (inactive) | -0.964 and -1.77 | -0.281 and -0.306 | 0.059 and -0.285 | -0.242 and -0.089 | 0.439 and -0.117 | 0.232 (inactive) and 1.81 (inactive) | 0.235 and -0.328 | 0.61 (inactive) and -0.257 (inactive) | 0.436 (inactive) and -1.63 (inactive) | -0.28 (inactive) and -1.54 (inactive) | 0.328 (inactive) and -2.34 (inactive) | 0.138 and 0.185 | -2.35 (inactive) and -2.11 (inactive) | -0.998 (inactive) and -1.12 (inactive) | -1.51 and -0.778
C=CCN(C(=O)C(c1cccs1)N(C(=O)/C=C\C(=O)O)c1ccc(CCO)cc1)c1ccc(OC)cc1 (stereo not given) | -1.21 and -1.14 | 0.369 (inactive) and 0.0408 (inactive) | -2.25 (inactive) and -0.545 (inactive) | -0.358 (inactive) and 0.463 (inactive) | -0.308 (inactive) and 0.311 (inactive) | -1.31 and -0.93 | -0.257 and -0.203 | -3.35 and -2.12 | 0.425 and -1.7 | -1.17 and -0.672 | 2.16 (inactive) and 0.76 (inactive) | -0.0186 and -0.229 | 1.73 (inactive) and -1.02 (inactive) | 0.0371 (inactive) and -0.3 (inactive) | -0.0439 (inactive) and 0.347 (inactive) | 0.454 (inactive) and -0.0131 (inactive) | 0.749 and 0.862 | -0.147 (inactive) and -0.268 (inactive) | -0.649 (inactive) and -1.34 (inactive) | 0.137 and -0.261
COC(=O)c1c2oc(c1C(=O)OC)C(=O)N[C@@H](Cc1ccccc1)Cn1cc(nn1)C1(CCCCC1)NC(=O)N[C@H](CO)CC2 | 0.547 and 0.189 | -0.237 (inactive) and -0.109 (inactive) | -1.23 (inactive) and -0.509 (inactive) | 0.484 (inactive) and 3.25 (inactive) | -0.635 (inactive) and -0.0904 (inactive) | 0.216 and 0.517 | 0.271 and -0.103 | 0.212 and 0.403 | -0.0506 and 0.489 | 1.28 and 0.781 | 2.62 (inactive) and 1.74 (inactive) | 0.391 and 0.0455 | 1.36 (inactive) and 4.41 (inactive) | 0.431 (inactive) and 1.49 (inactive) | 0.557 (inactive) and 0.593 (inactive) | 0.454 (inactive) and 0.801 (inactive) | 0.427 and 0.173 | 0.432 (inactive) and 0.428 (inactive) | 1.67 (inactive) and -1.49 (inactive) | 0.922 and -2.52
C=CCN(CCCC)C(=O)C1N(CCOCCO)C(=O)C2C(C(=O)O)C3C=CC21O3 (stereo not given) | -0.978 and -0.38 | 0.757 (inactive) and -0.117 (inactive) | 1.42 (inactive) and 1.2 (inactive) | -0.899 (inactive) and -0.497 (inactive) | -0.327 (inactive) and -0.267 (inactive) | -1.6 and -1.56 | -0.128 and -0.353 | -3.18 and -0.099 | -2.51 and 2.04 | -1.52 and -1.51 | 0.151 (inactive) and -0.207 (inactive) | -0.191 and -0.454 | 0.461 (inactive) and -0.326 (inactive) | 0.703 (inactive) and 0.124 (inactive) | -0.668 (inactive) and -0.506 (inactive) | 0.0875 (inactive) and 0.111 (inactive) | -0.0621 and 0.53 | 0.502 (inactive) and 0.676 (inactive) | -1.77 (inactive) and -2.02 (inactive) | -0.512 and 0.152
C=C[C@@H](C)[C@@H](O)c1ccc(O)c2ccccc12 | 0.0168 and -0.729 | 0.61 (inactive) and -1.13 (inactive) | -0.647 (inactive) and -0.589 (inactive) | 2.68 (inactive) and -0.3 (inactive) | 3.22 (inactive) and 5.31 (inactive) | -1.28 and -0.645 | -0.304 and -0.278 | -1.2 and -1.52 | -1.14 and -0.798 | -0.103 and 0.297 | -0.433 (inactive) and 0.891 (inactive) | -0.194 and -0.0851 | 0.837 (inactive) and 2.36 (inactive) | -0.0805 (inactive) and 0.389 (inactive) | -0.718 (inactive) and 0.0336 (inactive) | 0.205 (inactive) and 1.19 (inactive) | -0.565 and 0.273 | -5.58 (inactive) and -5.73 (inactive) | -0.616 (inactive) and -1.33 (inactive) | 1.95 and 1.31
